Data taken from article PMC8384837, “Expanding the binding specificity for RNA recognition by a PUF domain”.

Assays:
Test in all cases: yeast three-hybrid, YBZ-1, SC-Leu-His + 0.5 mM 3-AT, 4 days
Settings in all cases: tags: N-Gal4 AD-HA kept; label: inside an RPR1-promoter hybrid RNA with tandem MS2 sites; ssRNA
PUM1 PUF domain R5-KGS = PUM1 PUF domain R5-KGS (Homo sapiens, UniProt Q14671 828-1176, C1007K;R1008G;Q1011S)
Procedure, shortened: (§1)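 The interaction score is the log change in variant frequency from input to selection. Scores were computed in log2 with a pseudocount of 1 for absent variants, using Illumina sequencing of PCR-amplified repeat regions. The input came from four days on SC-Leu and the selection from four days on SC-Leu-His + 0.5 mM 3-AT. The cells were strain YBZ-1 (LexA–MS2 coat fusion, HIS3 reporter) co-expressing Pumilio-1 PUF domain libraries and matching RNA elements from a centromeric plasmid.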

PUM1 PUF domain R4-GWW = PUM1 PUF domain R4-GWW (Homo sapiens, UniProt Q14671 828-1176, N971G;H972W;Q975W)
Procedure, shortened: as §1

PUM1 PUF domain R4-CYP = PUM1 PUF domain R4-CYP (Homo sapiens, UniProt Q14671 828-1176, N971C;H972Y;Q975P)
Procedure, shortened: as §1

PUM1 PUF domain R4-RNY = PUM1 PUF domain R4-RNY (Homo sapiens, UniProt Q14671 828-1176, N971R;H972N;Q975Y)
Procedure, shortened: as §1

PUM1 PUF domain R4-SWP = PUM1 PUF domain R4-SWP (Homo sapiens, UniProt Q14671 828-1176, N971S;H972W;Q975P)
Procedure, shortened: as §1

PUM1 PUF domain R4-SRE = PUM1 PUF domain R4-SRE (Homo sapiens, UniProt Q14671 828-1176, N971S;H972R;Q975E)
Procedure, shortened: as §1

PUM1 PUF domain R4-ARG = PUM1 PUF domain R4-ARG (Homo sapiens, UniProt Q14671 828-1176, N971A;H972R;Q975G)
Chain of PUM1 PUF domain R4-ARG (Q14671 828-1176 N971A/H972R/Q975G): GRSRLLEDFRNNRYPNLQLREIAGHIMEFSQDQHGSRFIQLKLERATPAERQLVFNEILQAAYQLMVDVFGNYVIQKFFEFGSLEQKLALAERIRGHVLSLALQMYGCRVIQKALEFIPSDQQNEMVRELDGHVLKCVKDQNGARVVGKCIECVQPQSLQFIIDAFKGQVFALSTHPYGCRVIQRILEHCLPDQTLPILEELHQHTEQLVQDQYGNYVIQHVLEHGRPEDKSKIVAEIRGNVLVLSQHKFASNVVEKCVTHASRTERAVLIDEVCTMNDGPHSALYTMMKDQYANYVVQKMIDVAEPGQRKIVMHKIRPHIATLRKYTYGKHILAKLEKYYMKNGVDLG
Procedure, shortened: as §1

PUM1 PUF domain R6-NFT = molecular target: T1, PUM1 PUF domain R6-NFT (Homo sapiens, UniProt Q14671 828-1176, Y1044F;Q1047T)
T1 sequence: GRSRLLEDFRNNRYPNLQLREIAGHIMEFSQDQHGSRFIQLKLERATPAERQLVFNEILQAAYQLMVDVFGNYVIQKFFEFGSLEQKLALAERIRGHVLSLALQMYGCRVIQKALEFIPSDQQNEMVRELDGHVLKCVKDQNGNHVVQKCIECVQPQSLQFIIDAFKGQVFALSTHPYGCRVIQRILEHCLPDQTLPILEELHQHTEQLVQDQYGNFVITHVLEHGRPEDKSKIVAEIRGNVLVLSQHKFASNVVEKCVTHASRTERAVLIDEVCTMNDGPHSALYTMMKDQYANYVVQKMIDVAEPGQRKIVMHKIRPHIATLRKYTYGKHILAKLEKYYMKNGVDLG
Procedure, shortened: as §1

PUM1 PUF domain R3-ESL = PUM1 PUF domain R3-ESL (Homo sapiens, UniProt Q14671 828-1176, C935E;R936S;Q939L)
Procedure, shortened: as §1

PUM1 PUF domain R8-VYF = PUM1 PUF domain R8-VYF (Homo sapiens, UniProt Q14671 828-1176, N1122V;Q1126F)
Procedure, shortened: as §1

PUM1 PUF domain R4-NPG = PUM1 PUF domain R4-NPG (Homo sapiens, UniProt Q14671 828-1176, H972P;Q975G)
Chain of PUM1 PUF domain R4-NPG (Q14671 828-1176 H972P/Q975G): as the sequence (Q14671 828-1176 N971A/H972R/Q975G) above, with A144N, R145P counted along it
Procedure, shortened: as §1

PUM1 PUF domain R1-ARR = PUM1 PUF domain R1-ARR (Homo sapiens, UniProt Q14671 828-1176, S863A;Q867R)
Procedure, shortened: as §1

PUM1 PUF domain R4-SNR = PUM1 PUF domain R4-SNR (Homo sapiens, UniProt Q14671 828-1176, N971S;H972N;Q975R)
Procedure, shortened: as §1

PUM1 PUF domain R3-RCN = PUM1 PUF domain R3-RCN (Homo sapiens, UniProt Q14671 828-1176, C935R;R936C;Q939N)
Procedure, shortened: as §1

PUM1 PUF domain R5-MHA = PUM1 PUF domain R5-MHA (Homo sapiens, UniProt Q14671 828-1176, C1007M;R1008H;Q1011A)
Procedure, shortened: as §1

PUM1 PUF domain R5-QCS = PUM1 PUF domain R5-QCS (Homo sapiens, UniProt Q14671 828-1176, C1007Q;R1008C;Q1011S)
Procedure, shortened: as §1

In the case of “GGCUAGAACUAGUGGAUCCCCCGGCGCCCGGCGGCUCGAGCCCGGGUAAGUGUCAAUAGUCUGCAUGCCGCCGGGCGCCAUGCCUGCAGGUCGACUCUAGAAAACAUG”, the binding signal (PUM1 PUF domain R5-KGS) is reported as 4.66 log2 enrichment (interaction score).
“GGCUAGAACUAGUGGAUCCCCCGGCGCCCGGCGGCUCGAGCCCGGGUAAGUGUAAAUAGUCUGCAUGCCGCCGGGCGCCAUGCCUGCAGGUCGACUCUAGAAAACAUG” was tested, and the binding signal (PUM1 PUF domain R4-GWW) was 3.18 log2 enrichment (interaction score), the binding signal (PUM1 PUF domain R4-CYP) was 5.36 log2 enrichment (interaction score) and the binding signal (PUM1 PUF domain R4-RNY) was 3.7 log2 enrichment (interaction score). For the same sequence, the binding signal (PUM1 PUF domain R4-SWP) was 5.57 log2 enrichment (interaction score), the binding signal (PUM1 PUF domain R4-SRE) was 3.49 log2 enrichment (interaction score) and the binding signal (PUM1 PUF domain R4-ARG) was 4.57 log2 enrichment (interaction score). For the same sequence, the binding signal (PUM1 PUF domain R6-NFT) was 4.45 log2 enrichment (interaction score), the binding signal (PUM1 PUF domain R3-ESL) was 2.59 log2 enrichment (interaction score) and the binding signal (PUM1 PUF domain R8-VYF) was 2.23 log2 enrichment (interaction score). The binding signal (PUM1 PUF domain R4-NPG) was 2.63 log2 enrichment (interaction score).
For “GGCUAGAACUAGUGGAUCCCCCGGCGCCCGGCGGCUCGAGCCCGGGUAAGUGUAAAUCGUCUGCAUGCCGCCGGGCGCCAUGCCUGCAGGUCGACUCUAGAAAACAUG”, the binding signal (PUM1 PUF domain R1-ARR) was 2.95 log2 enrichment (interaction score).
For “GGCUAGAACUAGUGGAUCCCCCGGCGCCCGGCGGCUCGAGCCCGGGUAAGUGUAUAUAGUCUGCAUGCCGCCGGGCGCCAUGCCUGCAGGUCGACUCUAGAAAACAUG”, the binding signal (PUM1 PUF domain R4-SNR) was 2.9 log2 enrichment (interaction score), the binding signal (PUM1 PUF domain R4-SWP) was 5.26 log2 enrichment (interaction score) and the binding signal (PUM1 PUF domain R4-ARG) was 1.79 log2 enrichment (interaction score). For the same sequence, the binding signal (PUM1 PUF domain R4-NPG) was 3.81 log2 enrichment (interaction score).
“GGCUAGAACUAGUGGAUCCCCCGGCGCCCGGCGGCUCGAGCCCGGGUAAGUGUAAUUAGUCUGCAUGCCGCCGGGCGCCAUGCCUGCAGGUCGACUCUAGAAAACAUG” was tested, and the binding signal (PUM1 PUF domain R3-RCN) was 2.71 log2 enrichment (interaction score).
For “GGCUAGAACUAGUGGAUCCCCCGGCGCCCGGCGGCUCGAGCCCGGGUAAGUGUUAAUAGUCUGCAUGCCGCCGGGCGCCAUGCCUGCAGGUCGACUCUAGAAAACAUG”, the binding signal (PUM1 PUF domain R5-MHA) was 4.69 log2 enrichment (interaction score) and the binding signal (PUM1 PUF domain R5-QCS) was 0.61 log2 enrichment (interaction score).
For “GGCUAGAACUAGUGGAUCCCCCGGCGCCCGGCGGCUCGAGCCCGGGUAAGUGUGAAUAGUCUGCAUGCCGCCGGGCGCCAUGCCUGCAGGUCGACUCUAGAAAACAUG”, the binding signal (PUM1 PUF domain R5-QCS) was 3.56 log2 enrichment (interaction score).
